Screens: PubChem, National Center for Advancing Translational Sciences (NCATS)
In the library only some 8.1% were active in any assay of this set; here they are far more common.
KB-V1 cytotox: KB-V1 MDR subline cytotoxicity | Potency, µM (series often up to 46.1 µM), most hits filed as cytotoxic | KB-V1 MDR cells viability, CellTiter-Glo, 72 h | 400,000 compounds, 3.4% hits; further: nearly all actives have a fitted effect of over 60% in size
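KB-V1 cells (P-gp-expressing MDR subline of KB-3-1) in phenol-red-free DMEM with 10% FBS were exposed to library compounds over a concentration series for 72 h at 37 degrees C. Viability read by CellTiter-Glo luminescence; concentration-effect curves fitted after normalization.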
MCF10A rereplic: DNA re-replication induction in MCF 10a cells. 350,000 compounds, 2.9% hits. Potency, µM (series often up to 46.1 µM), usual class: activators. AID 624296. MCF 10A DNA re-replication, Hoechst nuclear intensity, 48 h; further: nearly all actives have a fitted effect of over 50% in size
ELG1 DNA repair: blocks ELG1-dependent DNA repair in HEK293T cells; AID 504467; Potency, µM (highest dose often 46.1 µM), most hits filed as inhibitors; HEK293T ELG1-luciferase reporter, luminescence, 16 h; DNA damage induced by 5-fluorouridine; 330,000 compounds, 2.3% hits; further: nearly all actives have a fitted effect of over 55% in size
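Quantitative HTS, concentration-response format. 2,000 cells/well co-treated with 5-fluorouridine and compound, 16 hr in 5% CO2 at 37 °C; ONE-Glo luminescence read after 30 min.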
SW480 rerep: inducers of DNA re-replication in SW480 colon cancer cells | SW480 DNA re-replication, Hoechst DNA content imaging, 48 h | Potency, µM (top dose mostly 46.1 µM), hits mostly activators | 340,000 compounds, 1.8% hits | AID 624297; further: nearly all actives have a fitted effect of over 55% in size
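DNA re-replication was detected as more nuclei of elevated Hoechst intensity after 48 hr exposure to compound (23 nL pinned per well of 250 cells).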
KB-3-1 cytotox: kills parental KB-3-1 adenocarcinoma cells; AID 1347075; Potency, µM (highest dose often 46.1 µM), usual class: cytotoxic; 400,000 compounds, 1.4% hits; KB-3-1 viability, CellTiter-Glo ATP luminescence, 72 h; further: nearly all actives have a fitted effect of over 60% in size
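Viability of parental KB-3-1 cells, measured by CellTiter-Glo luminescence, followed a 72 h incubation at 37 °C with pinned compounds in phenol-red-free DMEM containing 10% FBS.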
Each line names hits and unclear results; the compound was inactive in the other large screens; ! = a repeat was not active. The call rests on the fitted dose curve; in most records, active means well fitted curve in the direction sought with a large enough effect; inconclusive means small, poorly fitted or top-dose-only effect, or another doubt; inactive means no such curve, though single readings can be large; an effect the other way counts as inactive or inconclusive.

O=[N+]([O-])c1ccc(N2CCCC2)c2ncccc12	KB-V1 cytotox inconclusive
Cc1cc(C)nc(N2Cc3ccccc3C2=N)n1	KB-3-1 cytotox inconclusive
O=C1C(Br)C2CCC1C2C(=O)O (stereo not given)	none (no result: MCF10A rereplic, ELG1 DNA repair, SW480 rerep)
COC(=O)c1ccc2ccn(CC(=O)NC(C)C)c2c1	ELG1 DNA repair inconclusive
CC(C)c1oc(=O)cc2c1[C@@H](O)[C@H]1OC(=O)[C@@]3(C)CC[C@@H](O)[C@@]2(C)C13 (stereo not given in full)	SW480 rerep inconclusive, KB-3-1 cytotox 7.31µM
COc1cc([N+](=O)[O-])c2ncccc2c1[N+](=O)[O-]	KB-V1 cytotox 16µM, KB-3-1 cytotox inconclusive (no result: MCF10A rereplic, ELG1 DNA repair, SW480 rerep)
COc1ccc(C)cc1NC(=O)c1cccn(Cc2ccccc2Cl)c1=O	none (no result: MCF10A rereplic, ELG1 DNA repair, SW480 rerep)
Cc1cc(C=C2C(=O)N(C)C(=O)N(C)C2=O)c(C)n1-c1ccccc1	none
O=P(Oc1ccccc1)(Oc1ccccc1)C(O)c1ccc(Cl)cc1 (stereo not given)	none
CCN(CCCl)c1cc(CN(C)C)cc(NC(=O)c2ccc(C(=O)Nc3cc(CN(C)C)cc(N(CC)CCCl)c3)cc2)c1	SW480 rerep inconclusive, KB-3-1 cytotox 0.517µM (no result: ELG1 DNA repair)
C=C1[C@@H](C)[C@H]2[C@H](Cc3ccccc3)NC(=O)[C@]23OC(=O)/C=C/[C@H](O)CCC[C@@H](C)C/C=C/[C@H]3[C@@H]1O	KB-V1 cytotox inconclusive, MCF10A rereplic inconclusive, SW480 rerep 5.8µM (no result: ELG1 DNA repair)
Cc1cc(C)c(C(=O)CN2CCOCC2)c(C)c1	MCF10A rereplic 8.2µM, SW480 rerep 9.2µM
Nc1ccc2ccccc2c1	none (no result: ELG1 DNA repair)
COC(=O)C1=C(c2cccc(OC)c2OC)C[C@@H]2CC[C@H]1N2C(=O)N1CCC(O)CC1	MCF10A rereplic inconclusive (no result: ELG1 DNA repair)
CN(C)c1c([N+](=O)[O-])cc(N2C(=O)C=CC2=O)cc1[N+](=O)[O-]	MCF10A rereplic 13µM, SW480 rerep 16.4µM, KB-3-1 cytotox inconclusive (no result: ELG1 DNA repair)
CN(Cc1cccc(-c2ccncc2)c1)C(=O)Oc1ccccc1Cl	KB-3-1 cytotox 14.6µM (no result: MCF10A rereplic, ELG1 DNA repair, SW480 rerep)
COC(=O)C1=C(c2ccc(-c3ccccc3)c(F)c2)C[C@@H]2CC[C@H]1N2C(=O)NC1Cc2ccccc2C1	SW480 rerep 3.7µM, KB-3-1 cytotox inconclusive
Cc1ccc(N2C(=O)NC(=O)/C(=C\C=C\c3ccco3)C2=O)cc1	MCF10A rereplic 7.31µM, ELG1 DNA repair inconclusive, SW480 rerep inconclusive, KB-3-1 cytotox inconclusive
Nc1ccccc1C(=O)OCC(=O)c1ccc2c(c1)OCCO2	ELG1 DNA repair inconclusive
O=C(COc1ccccc1)N1CCN(CCN2C(=O)c3cccc4cccc(c34)C2=O)CC1	KB-V1 cytotox inconclusive
COc1ccc(NC(=O)CCOc2cc(C)ccc2C)cc1S(=O)(=O)N1CCCCC1	KB-V1 cytotox inconclusive, MCF10A rereplic inconclusive, ELG1 DNA repair 23µM, KB-3-1 cytotox inconclusive
COc1cc([N+](=O)[O-])c2nc(C)ccc2c1[N+](=O)[O-]	KB-V1 cytotox inconclusive, MCF10A rereplic inconclusive, SW480 rerep 15µM (no result: ELG1 DNA repair)
Cc1ccc2c(c1)C1CN(C)CCC1N2C(=O)COc1ccc(N(C)S(=O)(=O)c2cccs2)cc1 (stereo not given)	SW480 rerep inconclusive
CCCCc1nc2ccccc2c(=O)n1-c1ccc(Cl)cc1[N+](=O)[O-]	KB-V1 cytotox 4.11µM
CCN(CC)S(=O)(=O)c1cc(NC(=O)C(C)N2CC=C(c3ccccc3)CC2)ccc1C (stereo not given)	KB-V1 cytotox 16µM, ELG1 DNA repair 15µM, SW480 rerep inconclusive, KB-3-1 cytotox 21µM
Cc1ccc(S(=O)(=O)N2CCCCC2)cc1NC(=O)CSc1ncnc2ccccc12	KB-V1 cytotox 16.4µM, MCF10A rereplic inconclusive, ELG1 DNA repair inconclusive, SW480 rerep inconclusive
COc1cc(N)c(Cl)cc1C(=O)N[C@@H]1CN2CCC1CC2	none (no result: KB-V1 cytotox, ELG1 DNA repair, KB-3-1 cytotox)
COC(=O)c1c(N)n(Cc2ccc(OC)cc2)c2nc3ccccc3nc12	ELG1 DNA repair inconclusive, SW480 rerep inconclusive
CCCNC1=C(C)C(=O)C2=C(C1=O)C(COC(N)=O)[C@]1(OC)C3NC3CN21 (stereo not given in full)	ELG1 DNA repair inconclusive, KB-3-1 cytotox 18.4µM
C/C(=C\c1ccc(N(C)C)cc1)[N+](=O)[O-]	KB-V1 cytotox inconclusive, MCF10A rereplic 2.59µM, ELG1 DNA repair inconclusive, SW480 rerep 5.8µM, KB-3-1 cytotox inconclusive
O=C(COC(=O)Cc1ccccc1)Nc1cc(S(=O)(=O)N2CCCCC2)ccc1Cl	none
COc1ccc(C2C([N+](=O)[O-])=C(N)Oc3c2c(=O)oc2ccccc32)cc1 (stereo not given)	none (no result: KB-V1 cytotox, MCF10A rereplic, SW480 rerep, KB-3-1 cytotox)
COC(=O)C1=C(c2cc3ccccc3s2)C[C@@H]2CC[C@H]1N2C(=O)NCCCOC(C)C	none (no result: ELG1 DNA repair)
O=c1oc(-c2cccc(C(F)(F)F)c2)nn1-c1ccc(C(F)(F)F)cn1	MCF10A rereplic inconclusive, ELG1 DNA repair inconclusive, KB-3-1 cytotox inconclusive
O=C1NC(=O)N(Cc2ccco2)C(=O)/C1=C/C=C/c1ccco1	KB-V1 cytotox inconclusive, MCF10A rereplic 18.4µM, ELG1 DNA repair inconclusive, SW480 rerep inconclusive, KB-3-1 cytotox inconclusive
CN1C(=O)C(=Cc2ccc(OCCN(C)c3ccccn3)cc2)C(=O)N(C)C1=O	KB-V1 cytotox inconclusive, MCF10A rereplic 0.411µM
O=C1C(=O)c2ccccc2-c2ccccc21	KB-V1 cytotox 4.11µM, MCF10A rereplic inconclusive, ELG1 DNA repair 7.31µM, SW480 rerep inconclusive, KB-3-1 cytotox 5.17µM
c1cc2n(c1)-c1c(ccc3c1OCO3)CNC2c1ccc2c(c1)OCO2 (stereo not given)	KB-V1 cytotox 18µM, KB-3-1 cytotox inconclusive
CC1CCN(C(CC(=O)c2ccccc2)C(=O)c2ccccc2)CC1 (stereo not given)	MCF10A rereplic 3.7µM, SW480 rerep 6.5µM (no result: ELG1 DNA repair)
C=CCN1C(=O)NC(=O)/C(=C/C=C/c2ccccc2)C1=O	MCF10A rereplic inconclusive, ELG1 DNA repair inconclusive, SW480 rerep inconclusive
CC(C)CC(NC(=O)C1CCCCC1)C(=O)N1CCC2(CC1)OCCO2 (stereo not given)	KB-V1 cytotox 10.3µM
C=C1C(=O)[C@@]23C[C@H]4[C@@H]5[C@@]6(C)CCC[C@@]57[C@@H]2[C@@H](O)[C@@H]1C[C@H]3[C@H]7N4C6	MCF10A rereplic 15µM, SW480 rerep inconclusive, KB-3-1 cytotox inconclusive (no result: ELG1 DNA repair)
O=C1CN=C(c2ccccc2)c2cc(Cl)ccc2N1Cc1ccc(Cl)cc1	KB-V1 cytotox 14.6µM, KB-3-1 cytotox inconclusive (no result: MCF10A rereplic, ELG1 DNA repair, SW480 rerep)
COC(=O)C1=C(c2ccc(F)cc2F)C[C@@H]2CC[C@H]1N2C(=O)N1CCC(C)CC1	none
CCCCn1c(O)c(C(CC)=NCc2ccc3c(c2)OCO3)c(=O)[nH]c1=O	KB-V1 cytotox inconclusive, ELG1 DNA repair inconclusive
CN(Cc1cccc(-c2ccncc2)c1)C(=O)Oc1ccccc1Cc1ccccc1	KB-V1 cytotox inconclusive, KB-3-1 cytotox 14.6µM (no result: MCF10A rereplic, ELG1 DNA repair, SW480 rerep)
O=C1NC(=O)C(=Cc2cc(Cl)ccc2OCc2ccc(C(=O)O)cc2)C(=O)N1	MCF10A rereplic 0.92µM, SW480 rerep inconclusive
C=CCN1C(=O)NC(=O)/C(=C/c2ccc(OC)c(COc3ccc(NC(C)=O)cc3)c2)C1=O	KB-V1 cytotox inconclusive, MCF10A rereplic inconclusive, SW480 rerep 16.4µM, KB-3-1 cytotox inconclusive
CN(C)C(=O)O/N=C(\N)COc1ccc(C(C)(C)C)cc1	KB-V1 cytotox inconclusive, MCF10A rereplic inconclusive, ELG1 DNA repair inconclusive, SW480 rerep 12µM
COC(=O)C1=C(c2ccc(-c3ccccc3)c(F)c2)C[C@@H]2CC[C@H]1N2C(=O)N1CCOCC1	KB-3-1 cytotox 18µM
